Assay outcomes: PubChem BioAssay, The Scripps Research Institute Molecular Screening Center
TbREL1 primary: TbREL1 inhibition, primary screen; TbREL1 RNA ligation, FRET fluorescence; inhibition, % at 9.66 µM; 89,000 tested, 0.49% active;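 active = inhibition above the mean inhibition across all screened compounds plus 3 SD, cut at about 11% in these data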;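 also: 0% = plate median of test wells and 100% = NSC42067 control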
Target sequence (P86926 whole entry, looked up): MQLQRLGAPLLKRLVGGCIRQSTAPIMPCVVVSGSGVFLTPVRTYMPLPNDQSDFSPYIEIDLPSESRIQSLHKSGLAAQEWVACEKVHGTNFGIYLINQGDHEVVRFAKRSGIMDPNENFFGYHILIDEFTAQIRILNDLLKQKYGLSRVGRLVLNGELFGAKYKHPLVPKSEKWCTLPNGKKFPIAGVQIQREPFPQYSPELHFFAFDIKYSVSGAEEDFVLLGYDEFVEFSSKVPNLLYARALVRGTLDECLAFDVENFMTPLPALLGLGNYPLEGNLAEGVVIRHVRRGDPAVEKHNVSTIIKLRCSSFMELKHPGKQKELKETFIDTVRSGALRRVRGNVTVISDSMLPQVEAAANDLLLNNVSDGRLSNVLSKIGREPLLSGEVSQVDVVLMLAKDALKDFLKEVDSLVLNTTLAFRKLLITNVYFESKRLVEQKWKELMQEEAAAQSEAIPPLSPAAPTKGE
TbREL1 confirm: TbREL1 inhibition, confirmation; 390 tested, 37% active; TbREL1 RNA ligation, FRET fluorescence; inhibition, % at 9.66 µM; shares compounds with TbREL1 primary;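 active = mean inhibition across replicates above a set limit taken from the earlier primary screen, cut at about 11% in these data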;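 also: 0% = REL1 with substrate and DMSO and 100% = REL1 plus control inhibitor NSC42067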
* marks the source's active call; other numbers are inactive results. This excerpt belongs to a sample that is enriched for hits.

SMILES | TbREL1 primary | others
Cn1cccc1/C=C1\SC(=S)N(NC(=O)c2ccccc2)C1=O | 4.1
Cc1nn(C)cc1NC(=O)C[C@H]1CC[C@H]2[C@@H](COc3ccc(NC(=O)Nc4ccccc4)cc3C(=O)N2C)O1 | 5.9
CCOC(=O)Cn1c2ccc(C)cc2c2nc(C)sc21 | 55.0* | TbREL1 confirm=4.8
COc1ccc(NC(=O)CC2C(=O)N(c3ccc(OC)cc3)C(=O)N2C(C)C)cc1 (stereo not given) | 1.6
c1ccc(-c2c(-c3ccccc3)n(Cc3ccco3)c3ncnc(NCCCn4ccnc4)c23)cc1 | -1.9
Nc1ccc(C(=O)O)cc1[N+](=O)[O-] | -0.4
CN1CCCC1CCSc1ncccc1-c1nc2ccccc2[nH]1 (stereo not given) | 0.9
O=C(Cc1c[nH]c2ccccc12)Nc1ccc(Nc2cccnc2)c(-c2cc(F)cc(F)c2)c1 | -1.0
c1ccc2c(C[C@@H]3CNCCN3CCCCC3CCCCC3)cccc2c1 | 13.6* | TbREL1 confirm=10.6
O=C(OCc1cn(Cc2ccc(F)cc2)nn1)N1CCCC1 | 5.8
Cc1ccccc1NC(=S)N(CCN(C)C)C(C)c1cccnc1 (stereo not given) | -5.9
COC(=O)[C@H]1C[C@@]2(CC=C(C)C)c3ccccc3N(C(=O)OC(C)(C)C)[C@H]2N1C(=O)OC(C)(C)C | -2.7
C[C@H]1[C@H](NCc2cccnc2)CC[C@@]23CCCN2C(=O)CCC[C@@H]13 | -0.8
c1ccc(-c2ccc(C3=Nn4c(nnc4-c4ccccc4)SC3)cc2)cc1 | 0.2
O=C(O)CCCN1C(=O)/C(=C\c2ccc(-c3nc4ccccc4s3)o2)SC1=S | 10.6
CC1(C)C=Cc2ccc(O)c(C(=O)/C=C/c3ccccc3)c2O1 | -0.4
CCCCC(=O)N[C@H]1CC[C@@]23CCCN2C(=O)CCC[C@H]3[C@H]1CCC | -2.6
COc1ccc(-c2nnc(SCC(=O)Nc3ccc(S(=O)(=O)Nc4nccs4)cc3)n2-c2ccc(OC)cc2)cc1 | -4.9
Nc1ccc2nc(-c3ccccn3)[nH]c2c1 | 0.2
COC(=O)c1ccc(N2C(=O)CC(SCC(=O)Nc3ccc(OC)cc3)C2=O)cc1 (stereo not given) | 13.1* | TbREL1 confirm=3.3
Cc1ccc(C(=O)C2CCN(CC(=O)NCc3cccs3)CC2)cc1 | -4.6
C#CCNC(=O)C[C@@H]1C[C@]2(C(=O)OCC)CCC3=C2N(CCC3)C1=O | -0.3
Cc1oc2c(c1C(=O)c1ccccc1)C(=O)C(=O)c1ccccc1-2 | 29.2* | TbREL1 confirm=65.7*
CCCCn1cnc2c(=O)[nH]ccc21 | 2.2
O=C1C(=O)c2cccnc2-c2ncccc21 | 43.3* | TbREL1 confirm=68.2*
SMILES | TbREL1 primary | others
CCC[C@H]1[C@@H](NC(=O)c2ccc(Cl)c(C(F)(F)F)c2)CC[C@@]23CCCN2C(=O)CCC[C@@H]13 | -2.5
CCNC(=O)C1(C)CCCN(Cc2cc3ccccc3o2)C1 (stereo not given) | -1.6
O=C(N[C@@H](Cc1cccnc1)C(=O)N1CCC[C@H]1C(=O)NCCc1ccccc1Cl)c1cccs1 | -0.8
COc1ccc(Cl)cc1S(=O)(=O)N1CCCC(C(=O)NCc2ccccn2)C1 (stereo not given) | -2.4
CCOC(=O)Cc1nc(N2CCN(C(=O)C3CCCO3)CC2)c2c(C)c(C(=O)OCC)sc2n1 (stereo not given) | -3.1
CN(C(=O)CSc1ncnc2sccc12)c1c(N)n(Cc2ccccc2)c(=O)[nH]c1=O | 11.6* | TbREL1 confirm=2.1
COc1ccc(-c2cc(C(=O)NN=Cc3ccc(C)s3)[nH]n2)cc1 | 6.6
O=C1C(=O)N(Cc2ccc(-c3ccc(Cl)nc3)cc2)c2ccc(OC(F)(F)F)cc21 | 2.5
Cc1nn(CCC(=O)NNC(=O)Nc2ccccc2F)c(C)c1[N+](=O)[O-] | -0.9
Nc1ccc(C(=O)c2cccs2)cc1 | -0.3
O=C(COc1ccc2ccccc2c1)Nc1cccc2cccnc12 | 1.5
O=C(CSc1nnc(NC(=O)c2ccco2)s1)Nc1ccc(F)cc1 | 4.4
COc1ccc(CN2CCC(CNC(=O)NC(C)C)CC2)cc1 | 3.9
CCn1c(SCC(=O)Nc2ccc(S(=O)(=O)Nc3cc(C)nc(C)n3)cc2)nc2sc(C)c(C)c2c1=O | -6.1
COC(=O)C1=C(C)N(Cc2ccccc2C(F)(F)F)C(=NCc2ccc(C(F)(F)F)cc2)NC1c1ccc(Cl)cc1 (stereo not given) | 11.9* | TbREL1 confirm=18.1*
CN(C)CCCNc1ncnc2oc(-c3ccccc3)c(-c3ccccc3)c12 | 11.7* | TbREL1 confirm=5.7
COc1ccccc1-c1ccc2c(c1)C(C)(Cc1cc(Cl)ccc1C(F)(F)F)C(=O)N2 (stereo not given) | 17.2* | TbREL1 confirm=7.2
COc1ccc(Oc2c(Cl)cnn(-c3cc(C)cc(C)c3)c2=O)cc1 | 5.5
O=C(SCC(O)C(O)CS)c1cccs1 (stereo not given) | 17.8* | TbREL1 confirm=3.7
CCC1CCCCN1S(=O)(=O)c1ccccc1[N+](=O)[O-] (stereo not given) | -2.3
O=C(O)CCC(=O)Nc1cccc2cccnc12 | 11.4* | TbREL1 confirm=4.6
Clc1ccc(-c2nnc3n2N=C(c2ccc(-c4ccccc4)cc2)CS3)cc1 | 0.2
Cc1ccc(Cn2cc(/C=C/C(=O)O)c(-c3ccccc3)n2)cc1 | 0.3
Nc1ccc2nc(-c3cccnc3)[nH]c2c1 | -0.3
